From PubChem BioAssay (NCATS)
Records with an inconclusive call do not appear. The source made the active and inactive calls. The call rests on the fitted dose curve; in most records, active means well fitted inhibition curve with a large enough effect; inconclusive means small, poorly fitted or top-dose-only effect; inactive means no such curve, though single readings can be large or run the other way.

Test: BET inhibitor-based combinations targeting novel dependencies in MECOM-rearranged (r) AML: MV-4-11 cell line (AID 2202233); further: nearly all actives have a fitted effect of over 45% in size
Conditions: MV-4-11 AML viability, CellTiter-Glo luminescence, 48 h; series mostly up to 46 µM
Source text: Ecotropic viral insertion site 1 (EVI1) is located on chromosome 3q26.2 as part of the MECOM (MDS and EVI1 complex) locus. Under normal hematopoiesis, EVI1 is a regulator of hematopoietic stem cell maintenance and self-renewal and EVI1 levels decrease as the cells differentiate. In approximately 5-10% of de novo acute myeloid leukemia (AML) EVI1 is aberrantly expressed, including Chromosomal inv(3)(q21;q26.2) or t(3;3)(q21;q26.2) alterations (MECOM-r) that account for about 50% of AML with EVI1 overexpression 31. AMLs with high levels of EVI1 have a poor prognosis and an overall survival time averaging between 10-14 months. EVI1 overexpression confers resistance in leukemia cells, highlighting the need to develop new targeted therapies for EVI1 overexpressing AMLs. Here, we performed an unbiased chemical drug screening by evaluating the single agent activity of a collection of 2,480 oncology-focused, approved and investigational drugs (NCATS Mechanism Interrogation Plates, MIPE v5.0) against a panel of seven AML cell lines. These included four MECOM-r cell-lines (AML-191, AML-194, UCSD-AML1 and HNT-34) and three non-MECOM-r AMLs (MV4-11, OCI-AML3 and SET-2). Exploiting the mechanistic redundancy built in the library, we identified target-level sensitivities in MECOM-r AML cells and relative activity as compared to other AML subtypes.
A collection of 2480 mechanistically annotated dugs (MIPE v5.0) was used to screen four 3q26.2 rearranged AML cell lines and three non-3q26.2 rearranged AML cell lines. This library purposely exploits redundancy by including multiple inhibitors of key onco-targets, while simultaneously encompassing mechanistic diversity, targeting more than 800 distinct mechanisms of action. Briefly, cells were seeded in 5 uL of growth media using a Multidrop Combi dispenser into 1536 well white polystyrene tissue culture treated plates (Corning) at a density of 500cells/well. For each cell-line, for each of the 2480 drugs in MIPE v5.0 library, an 11-point dose curve was generated via a 1536 pin-tool. Plates were incubated for 48 hr at standard incubator conditions, covered by a stainless steel gasketed lid to prevent evaporation. Cell viability was determined by luminescence based, Cell Titer Glo assay (Promega). In detail, 3 uL of Cell Titer Glo were added to each well and plates were incubated at room temperature for 15 min with a stainless-steel lid in place. Luminescence readings were taken using a Viewlux (PerkinElmer) with a 2 s exposure time per plate. Compound dose-response curves were normalized to DMSO and empty well controls on each plate. Quantitative drug activity data from dose-response curves was determined utilizing area Under the Curve (AUC) and Z-transformed AUC (Z-AUC, a mean-centering transformation applied to each individual cell-line screened).
Potency means the concentration at half of the fitted maximal effect.

Structure (SMILES) | Potency
COc1ccc(S(=O)(=O)Nc2cc(-c3csc(C#N)c3)ccc2C)cc1 | 0.235 µM (active)
COc1c(Nc2ncc(Cl)c(N[C@H]3[C@H](C(N)=O)[C@@H]4C=C[C@@H]3C4)n2)ccc2c1CCC(N1CCOCC1)CC2 (stereo not given in full) | 0.525 µM (active)
CCN(CC)CCNc1ccc(C)c2sc3ccccc3c(=O)c12 | 7.42 µM (active)
Cc1cc(CN2CCN(c3c(Br)cnc4nc(-c5ccc(N6CCN(C)CC6)cc5)[nH]c34)CC2)no1 | 0.332 µM (active)
CC(C)(C)NC(=O)c1cncn1C1CCN(c2ccc(-c3nnc(C(F)(F)F)o3)cn2)CC1 | 5.25 µM (active)
CCC[C@H](Nc1nc(-c2ccc(NC(=O)NCC)c(OC)c2)ncc1C)c1cccnc1 | 0.0525 µM (active)
CCc1c(C(=O)NNC(=O)[C@@H](O)c2cc(F)cc(F)c2)ccc(O)c1C | inactive
C=CC(=O)N1CCc2ccc(-n3c(=O)ccc4cnc5ccc(-c6cnn(C)c6)cc5c43)cc21 | 0.288 µM (active)
Cc1ccc(-c2ncc(Cl)cc2-c2ccc(S(C)(=O)=O)cc2)cn1 | inactive
CC(=O)N1CCC(Nc2cc(C(=O)NC[C@H](O)CN3CCc4ccccc4C3)ncn2)CC1 | 0.0417 µM (active)
COc1cc(NS(C)(=O)=O)ccc1Nc1c2ccccc2nc2ccccc12 | 0.0661 µM (active)
CC(C)Cc1ccc([C@@H](C)C(=O)NS(C)(=O)=O)cc1 | inactive
O=c1oc2cc(O)ccc2s1 | inactive
N#Cc1ccc(C(c2ccc(C#N)cc2)n2cncn2)cc1 | inactive
O=C(/C=C/c1ccc(CN(CCO)CCc2c[nH]c3ccccc23)cc1)NO | 0.0934 µM (active)
FC(F)(F)c1ccc(CNc2ccc(Cc3c[nH]c4ncc(Cl)cc34)cn2)cn1 | 0.934 µM (active)
CC[C@@H]1[C@H](F)C(=O)N[C@@H]1COc1nccc2cc(C(N)=O)c(OC)cc12 | 8.33 µM (active)
C=CC(=O)Nc1cccc(C)c1Nc1ncc2cc(-c3c(Cl)c(OC)cc(OC)c3Cl)ccc2n1 | 4.17 µM (active)
CCCCCCCCCCCC1=C(O)C(=O)C=C(O)C1=O | 13.2 µM (active)
Cc1cc(/C=c2/sc3nc4ccccc4n3c2=O)c(C)n1-c1ccccc1 | 20.9 µM (active)

Structure (SMILES) | Potency
O=C(O)CCC=CCC[C@@H]1[C@H](N2CCCCC2)[C@@H](O)C[C@@H]1OCc1ccc(-c2ccccc2)cc1 | inactive
Nc1nc(Nc2ccc3c(c2)CC[C@@H](N2CCCC2)CC3)nn1-c1cc2c(nn1)-c1ccccc1CCC2 | 2.63 µM (active)
Cn1nccc1Nc1nccc(-c2cc3c(s2)C(C)(C)N(CCN2CCOCC2)C3=O)n1 | 4.17 µM (active)
CC1(C)O[C@@H]2C[C@H]3[C@@H]4CCC5=CC(=O)C=C[C@]5(C)[C@H]4[C@@H](O)C[C@]3(C)[C@]2(C(=O)CO)O1 | inactive
CC1(C)O[C@@H]2C[C@H]3[C@@H]4C[C@H](F)C5=CC(=O)C=C[C@]5(C)[C@@]4(F)[C@@H](O)C[C@]3(C)[C@]2(C(=O)CO)O1 | inactive
CO[C@H]1/C=C\C=C(\C)C(=O)NC2=CC(=O)C(NCCN(C)C)=C(C[C@@H](C)C[C@H](OC)[C@H](O)[C@@H](C)/C=C(/C)[C@@H]1OC(N)=O)C2=O | 0.0295 µM (active)
O=C(Nc1cccc(Nc2ncc(Br)c(NCCc3cnc[nH]3)n2)c1)N1CCCC1 | 0.118 µM (active)
CC[C@H](CO)Nc1nc(NCc2ccccc2)c2ncn(C(C)C)c2n1 | 20.9 µM (active)
C=C[C@@H]1CN2CCC1C[C@H]2[C@H](O)c1ccnc2ccc(OC)cc12 (stereo not given in full) | 16.6 µM (active)
CN(Cc1cnc2nc(N)nc(N)c2n1)c1ccc(C(=O)N[C@@H](CCC(=O)O)C(=O)O)cc1 | 0.105 µM (active)
Cc1ncc(NC(=O)c2cccc(C(F)(F)F)c2)cc1-c1cnc(OC2CCOCC2)c(N2CCOCC2)c1 | 16.6 µM (active)
Cc1[nH]c2ccccc2c1CCNCc1ccc(/C=C/C(=O)NO)cc1 | 0.0525 µM (active)
CCC[C@@H]1C[C@@H](C(=O)N[C@@H]([C@H]2O[C@H](SC)[C@H](O)[C@@H](O)[C@H]2O)[C@H](C)Cl)N(C)C1 | inactive
CN1C(C(=O)Nc2ccccn2)=C(O)c2sccc2S1(=O)=O | inactive
CCC(=C/[C@H](C)C/C=C/C(C)=C/[C@@H](C)C(=O)[C@@H](C)[C@H](O)[C@@H](C)C/C(C)=C/C(=O)O)/C=C/[C@@H]1OC(=O)C=C[C@@H]1C | 0.003 µM (active)
C=CC(=O)Nc1cccc(Nc2nc(Nc3ccc(N4CCN(C(C)=O)CC4)cc3OC)ncc2C(F)(F)F)c1 | 2.95 µM (active)
O=C(CO)N1CCC(c2[nH]nc(-c3ccc(Cl)cc3)c2-c2ccncn2)CC1 | inactive
Cc1nnc(C[C@@H]2C=C(c3ccc(Cl)cc3)c3ccccc3-n3c(C)nnc32)o1 | 0.235 µM (active)
CCC1=C[C@@H]2CN(C1)Cc1c([nH]c3ccccc13)[C@@](C(=O)OC)(c1cc3c(cc1OC)N(C)[C@H]1[C@@](O)(C(=O)OC)[C@H](OC(C)=O)[C@]4(CC)C=CCN5CC[C@]31[C@@H]54)C2 | 0.323 µM (active)
COc1cc2ncnc(Nc3cccc(Cl)c3F)c2cc1OC(=O)N1CCN(C)C[C@H]1C | 13.2 µM (active)
